Inconclusive results are not listed. Calls of active or inactive are those of the source. The calls were made as follows: active = hit-call score of the fitted dose curve at least 0.9, where 1 is the maximum; inconclusive = response in the unintended direction; inactive = score below 0.9.

Chain of Glyceraldehyde-3-phosphate dehydrogenase (Homo sapiens) (P04406 whole entry, looked up): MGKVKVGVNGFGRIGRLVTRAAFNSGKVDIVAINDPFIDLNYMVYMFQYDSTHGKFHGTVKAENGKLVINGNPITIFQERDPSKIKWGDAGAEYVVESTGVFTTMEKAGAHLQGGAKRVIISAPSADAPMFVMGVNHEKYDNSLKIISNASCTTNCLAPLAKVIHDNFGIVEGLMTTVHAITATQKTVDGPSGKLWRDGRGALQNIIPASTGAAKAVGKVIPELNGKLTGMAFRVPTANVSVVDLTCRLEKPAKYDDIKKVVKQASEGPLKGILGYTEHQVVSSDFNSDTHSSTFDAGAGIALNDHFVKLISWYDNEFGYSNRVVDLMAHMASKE

Read-out in this test: Glyceraldehyde-3-phosphate dehydrogenase (Homo sapiens) (UniProt P04406)
As to the kind of experiment: CLD_GAPDH_24hr: CellzDirect (CLD) Gene Expression Assay for Baseline Control (Glyceraldehyde 3-phosphate dehydrogenase) at 24 hours (AID 2283692). The method, then:
CLD_24hr is a cell-based, multiplexed-readout assay that uses hepatocyte, a human liver primary cell, with measurements taken at 24 hours after chemical dosing in a 96-well plate.CLD_GAPDH_24hr is one of 16 assay component(s) measured or calculated from the CLD_24hr assay. It is designed to make measurements of mRNA induction, a form of inducible reporter, as detected with chemiluminescence signals by Quantitative Nuclease Protection Assay (qNPA) technology.Data from the assay component CLD_GAPDH_24hr was analyzed at the endpoint, CLD_GAPDH_24hr, in the positive analysis fitting direction relative to DMSO as the negative control and baseline of activity. Using a type of inducible reporter, gain-of-signal activity can be used to understand changes in the reporter gene as they relate to the gene GAPDH. Furthermore, this assay endpoint can be referred to as a secondary readout, because this assay has produced multiple assay endpoints where this one serves a background control function. To generalize the intended target to other relatable targets, this assay endpoint is annotated to the background measurement intended target family, where subfamily is baseline control.
Human hepatocyte cultures were treated daily for two consecutive days with fresh dosing solutions containing appropriate concentrations of the 320 ToxCast chemicals (chemical identities were blinded to CellzDirect and other ToxCast collaborators), vehicle control (0.2% DMSO), and positive control inducers as summarized in Table 1. Due to the large number of treatment groups and chemicals examined, the ToxCast chemicals were divided into two groups (spanning two independent cultures of hepatocytes from separate donor preparations (Hu778: ToxCast plates 1 and 2; Hu776: ToxCast plates 3 and 4). Each preparation of human hepatocyte cultures was treated with respective vehicle control, medium only control, set of six positive controls/reference chemicals for the five hepatic receptor pathways, and a subset of eight of the ToxCast chemicals (indoxacarb, pyrithiobac-sodium, norflurazon, cyhalofop-butyl, methomyl, thiram, acetochlor, and propiconazole). These replicate data, coupled with internal replicates designed within the blinded ToxCast chemical library, provided additional data to evaluate interindividual differences between hepatocyte preparations and their potential impact on chemical profiles.Cell morphology and integrity were evaluated using phase-contrast microscopy as an indicator of hepatocyte cell health (Tyson & Green, 1987). Cultures for each treatment group (i.e., media, vehicle [0.2% DMSO], positive control inducers [multiple concentrations], and the ToxCast chemicals [multiple concentrations]) were observed and cell morphology was assessed relative to vehicle control cultures at each harvest time point (0, 6, 24, or 48 h). […] Images were evaluated at the conclusion of the study to assess changes in cell integrity and account for the effects of chemical exposure on uncharacteristic changes in concentration-dependent gene expression profiles. The results from these determinations of apparent cytotoxicity were annotated (yes/no) alongside the corresponding qNPA data for reference.At the conclusion of each treatment period, hepatocyte cultures (96-well) were washed with 1 volume of HBSS, lysed by addition of 25 ul ArrayPlate lysis buffer (HTG, Tucson, AZ), and 70 ul/well of Denaturation Oil, denatured by incubation at 95C for 10 min, and frozen at approximately -70C until analysis by nuclease protection assay (qNPA) (Roberts et al., 2007). For qNPA analysis, cell lysates were thawed at 50C for approximately 30 min, qNPA probes were added, and samples were incubated at 95C for 10 min to begin the detection process by denaturing the target RNA, dissociating the duplexes and secondary structure hybridization. At the conclusion of the hybridization period, S1 nuclease reagent was added to each sample to digest all nonprotected nucleotides at 50C for 60-90 min. […]
As to `N#CN`, the call was inactive.

Take `O=S(=O)(O)C(F)(F)C(F)(F)C(F)(F)C(F)(F)C(F)(F)C(F)(F)C(F)(F)C(F)(F)F`: the call was inactive. The same measure for `N#Cc1c(Cl)c(Cl)c(Cl)c(C#N)c1Cl`: “inactive”.

`[2H]C1([2H])[n+]2ccccc2-c2cccc[n+]2C1([2H])[2H]`: the call was inactive. `COC(=O)c1ccccc1S(=O)(=O)NC(=O)Nc1nc(C)nc(OC)n1`: the outcome was inactive. For `COP(=O)(OC)OC=C(Cl)Cl`, the result was inactive. Regarding `CCOCN(C(=O)CCl)c1c(C)cccc1CC`, the call was inactive. As for `CC(C)N(C(=O)COc1nnc(C(F)(F)F)s1)c1ccc(F)cc1`, the compound was classed as inactive. The same measure for `C#CCN1C(=O)COc2cc(F)c(N3C(=O)C4=C(CCCC4)C3=O)cc21`: “inactive”. The same measure for `COC(=O)c1ccccc1CS(=O)(=O)NC(=O)Nc1nc(OC)cc(OC)n1`: “inactive”; for `Oc1cc(Cl)ccc1Oc1ccc(Cl)cc1Cl`: “inactive”. As for `CCOc1nc(NC)nc(NC(=O)NS(=O)(=O)c2ccccc2C(=O)OC)n1`, the compound was called inactive. Under `OCCOc1ccccc1` stands “inactive”; under `CNC(=O)Oc1cccc(N=CN(C)C)c1`, “inactive”. Under `O=C(Nc1ccccc1)Nc1cnns1` stands “inactive”; under `O=[N+]([O-])/N=C1\NCCN1Cc1ccc(Cl)nc1`, “inactive”.

With `O=C1c2ccccc2C(=O)N1SC(Cl)(Cl)Cl`, the compound was called inactive. The same measure for `Oc1ccc(Cl)cc1Cc1ccccc1`: “inactive”; for `COc1cc(OC)nc(NC(=O)NS(=O)(=O)c2cc(NC=O)ccc2C(=O)N(C)C)n1`: “inactive”; for `O=C(O)C(F)(F)C(F)(F)C(F)(F)C(F)(F)C(F)(F)C(F)(F)C(F)(F)F`: “inactive”. Take `Cc1[nH]c(=O)n(C(C)(C)C)c(=O)c1Cl`: the compound was called inactive. Under `CNC(=O)Oc1ccccc1OC(C)C` stands “inactive”. Under `Cc1cc(C)nc(NC(=O)NS(=O)(=O)c2ccccc2C(=O)OC2COC2)n1` stands “inactive”; under `CN1CSC(=S)N(C)C1`, “inactive”; under `O=C(O)COc1ccc(Cl)cc1Cl`, “inactive”. In the case of `CNC(=O)CSP(=S)(OC)OC`, the result was inactive.

Turning to `CCC(C)(NC(=O)c1cc(Cl)c(C)c(Cl)c1)C(=O)CCl` (configuration not stated), the outcome was inactive.

The values above are taken from PubChem BioAssay (EPA / NIEHS).
